{"source": "paper PMC9911399", "about": "“Two distinct binding modes provide the RNA-binding protein RbFox with extraordinary sequence specificity”", "binders": {"B1": {"name": "UACCUCU (DNA:RNA)", "RNA": "GGGAGACCGGAAUUCAGAUUGUCCUACCUCUUUAAAUCCCGUCGUAGCCACCA", "DNA 1": "CAATCTGAATTCCGGTCTCCC", "DNA 2": "TGGTGGCTACGACGGGATT"}, "B2": {"name": "CUGGGAG (DNA:RNA)", "RNA": "GGGAGACCGGAAUUCAGAUUGUCCCUGGGAGUUAAAUCCCGUCGUAGCCACCA", "DNA 1": "CAATCTGAATTCCGGTCTCCC", "DNA 2": "TGGTGGCTACGACGGGATT"}, "B3": {"name": "GUUAGAA (DNA:RNA)", "RNA": "B2 RNA with C25G, G27U, G28A, G31A", "DNA 1": "CAATCTGAATTCCGGTCTCCC", "DNA 2": "TGGTGGCTACGACGGGATT"}, "B4": {"name": "AGUGUCU (DNA:RNA)", "RNA": "B1 RNA with U25A, A26G, C27U, C28G", "DNA 1": "CAATCTGAATTCCGGTCTCCC", "DNA 2": "TGGTGGCTACGACGGGATT"}, "B5": {"name": "AGAUAUU (DNA:RNA)", "RNA": "B1 RNA with U25A, A26G, C27A, C28U, U29A, C30U", "DNA 1": "CAATCTGAATTCCGGTCTCCC", "DNA 2": "TGGTGGCTACGACGGGATT"}, "B6": {"name": "AGUGGUA (DNA:RNA)", "RNA": "B2 RNA with C25A, U26G, G27U, A30U, G31A", "DNA 1": "CAATCTGAATTCCGGTCTCCC", "DNA 2": "TGGTGGCTACGACGGGATT"}, "B7": {"name": "GGGGCAA (DNA:RNA)", "RNA": "B2 RNA with C25G, U26G, G29C, G31A", "DNA 1": "CAATCTGAATTCCGGTCTCCC", "DNA 2": "TGGTGGCTACGACGGGATT"}, "B8": {"name": "CGGGCAG (DNA:RNA)", "RNA": "B2 RNA with U26G, G29C", "DNA 1": "CAATCTGAATTCCGGTCTCCC", "DNA 2": "TGGTGGCTACGACGGGATT"}, "B9": {"name": "CGGGCAA (DNA:RNA)", "RNA": "B2 RNA with U26G, G29C, G31A", "DNA 1": "CAATCTGAATTCCGGTCTCCC", "DNA 2": "TGGTGGCTACGACGGGATT"}, "B10": {"name": "GGGCAGU (DNA:RNA)", "RNA": "B1 RNA with U25G, A26G, C27G, U29A, C30G", "DNA 1": "CAATCTGAATTCCGGTCTCCC", "DNA 2": "TGGTGGCTACGACGGGATT"}, "B11": {"name": "GGGCAAA (DNA:RNA)", "RNA": "B2 RNA with C25G, U26G, G28C, G29A, G31A", "DNA 1": "CAATCTGAATTCCGGTCTCCC", "DNA 2": "TGGTGGCTACGACGGGATT"}, "B12": {"name": "GGGGCAG (DNA:RNA)", "RNA": "B2 RNA with C25G, U26G, G29C", "DNA 1": "CAATCTGAATTCCGGTCTCCC", "DNA 2": "TGGTGGCTACGACGGGATT"}, "B13": {"name": "CCAUAAU (DNA:RNA)", "RNA": "B2 RNA with U26C, G27A, G28U, G29A, G31U", "DNA 1": "CAATCTGAATTCCGGTCTCCC", "DNA 2": "TGGTGGCTACGACGGGATT"}, "B14": {"name": "CCUAAGA (DNA:RNA)", "RNA": "B2 RNA with U26C, G27U, G28A, G29A, A30G, G31A", "DNA 1": "CAATCTGAATTCCGGTCTCCC", "DNA 2": "TGGTGGCTACGACGGGATT"}, "B15": {"name": "GUAGGGA (DNA:RNA)", "RNA": "B2 RNA with C25G, G27A, A30G, G31A", "DNA 1": "CAATCTGAATTCCGGTCTCCC", "DNA 2": "TGGTGGCTACGACGGGATT"}, "B16": {"name": "CUCCGUG (DNA:RNA)", "RNA": "B2 RNA with G27C, G28C, A30U", "DNA 1": "CAATCTGAATTCCGGTCTCCC", "DNA 2": "TGGTGGCTACGACGGGATT"}, "B17": {"name": "CGGUUAU (DNA:RNA)", "RNA": "B2 RNA with U26G, G28U, G29U, G31U", "DNA 1": "CAATCTGAATTCCGGTCTCCC", "DNA 2": "TGGTGGCTACGACGGGATT"}, "B18": {"name": "GCACCGU (DNA:RNA)", "RNA": "B1 RNA with U25G, A26C, C27A, U29C, C30G", "DNA 1": "CAATCTGAATTCCGGTCTCCC", "DNA 2": "TGGTGGCTACGACGGGATT"}, "B19": {"name": "ACGUUUU (DNA:RNA)", "RNA": "B1 RNA with U25A, A26C, C27G, C28U, C30U", "DNA 1": "CAATCTGAATTCCGGTCTCCC", "DNA 2": "TGGTGGCTACGACGGGATT"}, "B20": {"name": "GCACGUU (DNA:RNA)", "RNA": "B1 RNA with U25G, A26C, C27A, U29G, C30U", "DNA 1": "CAATCTGAATTCCGGTCTCCC", "DNA 2": "TGGTGGCTACGACGGGATT"}, "B21": {"name": "CAGCACG (DNA:RNA)", "RNA": "B2 RNA with U26A, G28C, G29A, A30C", "DNA 1": "CAATCTGAATTCCGGTCTCCC", "DNA 2": "TGGTGGCTACGACGGGATT"}, "B22": {"name": "GCCACGU (DNA:RNA)", "RNA": "B1 RNA with U25G, A26C, C28A, U29C, C30G", "DNA 1": "CAATCTGAATTCCGGTCTCCC", "DNA 2": "TGGTGGCTACGACGGGATT"}, "B23": {"name": "AGCACGU (DNA:RNA)", "RNA": "B1 RNA with U25A, A26G, C28A, U29C, C30G", "DNA 1": "CAATCTGAATTCCGGTCTCCC", "DNA 2": "TGGTGGCTACGACGGGATT"}, "B24": {"name": "AGCACCG (DNA:RNA)", "RNA": "B1 RNA with U25A, A26G, C28A, U29C, U31G", "DNA 1": "CAATCTGAATTCCGGTCTCCC", "DNA 2": "TGGTGGCTACGACGGGATT"}, "B25": {"name": "CACGUUU (DNA:RNA)", "RNA": "B1 RNA with U25C, C28G, C30U", "DNA 1": "CAATCTGAATTCCGGTCTCCC", "DNA 2": "TGGTGGCTACGACGGGATT"}, "B26": {"name": "CGCACGU (DNA:RNA)", "RNA": "B1 RNA with U25C, A26G, C28A, U29C, C30G", "DNA 1": "CAATCTGAATTCCGGTCTCCC", "DNA 2": "TGGTGGCTACGACGGGATT"}, "B27": {"name": "GCACGGU (DNA:RNA)", "RNA": "B1 RNA with U25G, A26C, C27A, U29G, C30G", "DNA 1": "CAATCTGAATTCCGGTCTCCC", "DNA 2": "TGGTGGCTACGACGGGATT"}, "B28": {"name": "GCACCGG (DNA:RNA)", "RNA": "B2 RNA with C25G, U26C, G27A, G28C, G29C, A30G", "DNA 1": "CAATCTGAATTCCGGTCTCCC", "DNA 2": "TGGTGGCTACGACGGGATT"}, "B29": {"name": "CGCACGG (DNA:RNA)", "RNA": "B2 RNA with U26G, G27C, G28A, G29C, A30G", "DNA 1": "CAATCTGAATTCCGGTCTCCC", "DNA 2": "TGGTGGCTACGACGGGATT"}, "B30": {"name": "GGCUAAG (DNA:RNA)", "RNA": "B2 RNA with C25G, U26G, G27C, G28U, G29A", "DNA 1": "CAATCTGAATTCCGGTCTCCC", "DNA 2": "TGGTGGCTACGACGGGATT"}, "B31": {"name": "CUCGGCA (DNA:RNA)", "RNA": "B2 RNA with G27C, A30C, G31A", "DNA 1": "CAATCTGAATTCCGGTCTCCC", "DNA 2": "TGGTGGCTACGACGGGATT"}}, "note": "Residue numbers refer to the chain shown, from its start. In all, about 16,000 sequences were measured (“ka relative to ugcaugu”: median about 0.0091, highest 2% from about 0.032 on). The list comes from a sample in which the highest values are over-represented; it also holds similar and randomly drawn sequences.", "data": [{"target": "T1, RBFOX1 RRM (Homo sapiens, UniProt Q9NWB1 109-208)", "T1 sequence": "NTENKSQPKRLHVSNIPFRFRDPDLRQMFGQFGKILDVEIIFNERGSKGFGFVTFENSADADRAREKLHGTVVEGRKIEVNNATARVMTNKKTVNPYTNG", "assay": "EMSA; HiTS-Eq, 1 nM pool, 10 min; buffer printed only for the single-RNA assays: 10 mM Tris pH 7.5, 150 mM NaCl, 3.4 mM EDTA, 0.001% NP-40, 30 C", "details": "tags: His6 N-terminal (pET28a); label: 5' 32P", "how_it_was_run": "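Purified RbFox RRM, wild type or mutant, was incubated for 10 min in 50 µL with 1 nM of a 5′-radiolabelled RNA pool carrying 7 randomized nucleotides, whose flanks were annealed to DNA oligonucleotides, over a series of increasing protein concentrations. Unbound RNA was resolved on 8% native PAGE, cut out, reverse-transcribed, barcoded by PCR and sequenced on an Illumina HiSeq 2500. Relative association constants were derived from changes in read counts for each RNA species versus the control reaction and normalised to the cognate motif.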", "values": [{"binder": "B1", "binding signal": "0.00134 KA relative to UGCAUGU"}, {"binder": "B2", "binding signal": "0.0142 KA relative to UGCAUGU"}, {"binder": "B3", "binding signal": "0.0142 KA relative to UGCAUGU"}, {"binder": "B4", "binding signal": "0.0109 KA relative to UGCAUGU"}, {"binder": "B5", "binding signal": "0.00865 KA relative to UGCAUGU"}, {"binder": "B6", "binding signal": "0.0144 KA relative to UGCAUGU"}, {"binder": "B7", "binding signal": "0.032 KA relative to UGCAUGU"}, {"binder": "B8", "binding signal": "0.0252 KA relative to UGCAUGU"}, {"binder": "B9", "binding signal": "0.0227 KA relative to UGCAUGU"}, {"binder": "B10", "binding signal": "0.0161 KA relative to UGCAUGU"}, {"binder": "B11", "binding signal": "0.0043 KA relative to UGCAUGU"}, {"binder": "B12", "binding signal": "0.0491 KA relative to UGCAUGU"}, {"binder": "B13", "binding signal": "0.00169 KA relative to UGCAUGU"}, {"binder": "B14", "binding signal": "0.00773 KA relative to UGCAUGU"}, {"binder": "B15", "binding signal": "0.00497 KA relative to UGCAUGU"}, {"binder": "B16", "binding signal": "0.0111 KA relative to UGCAUGU"}, {"binder": "B17", "binding signal": "0.0102 KA relative to UGCAUGU"}, {"binder": "B18", "binding signal": "0.0125 KA relative to UGCAUGU"}, {"binder": "B19", "binding signal": "0.00473 KA relative to UGCAUGU"}, {"binder": "B20", "binding signal": "0.043 KA relative to UGCAUGU"}, {"binder": "B21", "binding signal": "0.0261 KA relative to UGCAUGU"}, {"binder": "B22", "binding signal": "0.011 KA relative to UGCAUGU"}, {"binder": "B23", "binding signal": "0.0367 KA relative to UGCAUGU"}, {"binder": "B24", "binding signal": "0.00835 KA relative to UGCAUGU"}, {"binder": "B25", "binding signal": "0.00574 KA relative to UGCAUGU"}, {"binder": "B26", "binding signal": "0.0433 KA relative to UGCAUGU"}, {"binder": "B27", "binding signal": "0.0324 KA relative to UGCAUGU"}, {"binder": "B28", "binding signal": "0.00674 KA relative to UGCAUGU"}, {"binder": "B29", "binding signal": "0.0278 KA relative to UGCAUGU"}, {"binder": "B30", "binding signal": "0.0134 KA relative to UGCAUGU"}, {"binder": "B31", "binding signal": "0.0189 KA relative to UGCAUGU"}]}]}
